In the supplement of paper PMC10849652:
Targets with a hit are over-represented here; the source holds about 7,900 in all. About 0.6% of all pairs of compound and target were hits.

What was measured:
Experiment in all cases: log2 fold change, soluble protein after heating vs DMSO (PISA); higher = thermal stabilisation; K562 cells, 10 uM, 30 min; active = over 0.2 and 3.5 SD of the protein, either way, in both replicates (recomputed)
erlotinib = compound: C#Cc1cccc(Nc2ncnc3cc(OCCOC)c(OCCOC)cc23)c1 [erlotinib]
Procedure, shortened: (§1)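 For each measurement, 10 μM compound was applied for 30 min to K562 cells at 2×10^6 cells/mL. Aliquots were heated for 3 min across 48°C-58°C, pooled, and extracted in PBS with 0.5% NP-40 at 4°C; the supernatant after 21,000xg for 90 min was soluble protein. This was quantified by TMTpro 16plex LC-MS/MS with channel sums equalised, and thermal stability was reported relative to control samples from duplicates, on a log2 fold-change scale.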

[1] = compound: C/C(=N\NC(=O)C1=CC(=CC=C1)S(=O)(=O)N2CCOCC2)/C3=C(C=CC(=C3)Cl)O
Procedure, shortened: as §1

[2] = compound: C1=CC(=C(C=C1Cl)C2=NC3=NC=CN=C3C(=N2)NC4=CC=NC=C4)F
Procedure, shortened: as §1

[3] = compound: C1=CC(=CC=C1C2=NC3=C(N2)C=C(C=C3)C(=O)N)OC4=CC=C(C=C4)Cl
Procedure, shortened: as §1

[4] = compound: C1=CC2=C(C=CC(=C2)/C=C\3/C(=O)NC(=NCC4=CC=CS4)S3)N=C1
Procedure, shortened: as §1

[5] = compound: C1=CC2=NC=CN=C2C=C1/C=C/3\C(=O)NC(=O)S3
Procedure, shortened: as §1

[6] = compound: C1=CC=C(C=C1)C2=NC(=C(N2)C3=CC=NC=C3)C4=CC(=C(C=C4)Cl)O
Procedure, shortened: as §1

[7] = compound: C1=CC=C2C(=C1)C3=NNC4=CC=CC(=C43)C2=O
Procedure, shortened: as §1

[8] = compound: C1CCN(C1)C(=O)NC2=CC=CC(=C2)NC3=NC=C(C(=N3)NCCC4=CN=CN4)Br
Procedure, shortened: as §1

[9] = compound: C1CN(CCC1(CC2=CC=C(C=C2)Cl)N)C3=NC=NC4=C3C=CN4
Procedure, shortened: as §1

Measured: log2 fold change

NMD3 (UniProt Q96D46)
active: [9] -0.281
inactive: erlotinib 0.025 | [1] 0.011 | [2] 0.052 | [3] 0.023 | [4] 0.009 | [5] -0.02 | [6] 0.05 | [7] 0.013 | [8] 0.064

NDUFA4 (UniProt O00483)
Sequence of UniProt O00483 (O00483 whole entry, looked up): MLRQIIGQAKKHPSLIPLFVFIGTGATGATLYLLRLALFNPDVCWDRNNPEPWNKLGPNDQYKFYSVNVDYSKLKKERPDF
inactive: erlotinib -0.134 | [1] 0.002 | [2] 0.258 | [3] 0.042 | [4] 0.047 | [5] 0.072 | [6] 0.038 | [7] 0.011 | [8] 0.086 | [9] -0.017

NRGN (UniProt Q92686)
inactive: erlotinib 0.066 | [1] 0.086 | [2] 0.054 | [3] -0.074 | [4] -0.264 | [5] -0.027 | [6] 0.139 | [7] 0.105

MRPS16 (UniProt Q9Y3D3)
inactive: erlotinib -0.126 | [1] 0 | [2] -0.025 | [3] 0.159 | [4] 0.014 | [5] 0.079 | [6] 0.117 | [7] 0.044 | [8] -0.085 | [9] -0.097

MRPS21 (UniProt P82921)
inactive: erlotinib 0.014 | [1] -0.04 | [2] -0.096 | [3] 0.042 | [4] -0.241 | [5] -0.138 | [6] -0.019 | [7] 0.297 | [8] -0.091 | [9] -0.07

MRPS17 (UniProt Q9Y2R5)
inactive: erlotinib -0.034 | [1] -0.019 | [2] -0.125 | [3] 0.142 | [4] -0.062 | [5] 0 | [6] 0.042 | [7] 0.088 | [8] -0.014 | [9] -0.126

MRPS15 (UniProt P82914)
inactive: erlotinib -0.061 | [1] -0.201 | [2] -0.119 | [3] 0.089 | [4] 0.069 | [5] 0.064 | [6] 0.021 | [7] 0.106 | [8] -0.045 | [9] -0.108

NQO1 (UniProt P15559)
active: [7] 0.269
inactive: erlotinib -0.064 | [1] 0.037 | [2] 0.089 | [3] -0.002 | [4] -0.06 | [5] -0.005 | [6] -0.014 | [8] -0.015 | [9] 0.065

NCKAP1 isoform 2 (UniProt Q9Y2A7)
inactive: erlotinib -0.019 | [1] 0.096 | [2] 0.056 | [3] 0.02 | [4] 0.015 | [5] 0.02 | [6] 0.024 | [7] -0.003 | [8] -0.037 | [9] 0.027

OXSM (UniProt Q9NWU1)
Sequence of UniProt Q9NWU1 (Q9NWU1 whole entry, looked up): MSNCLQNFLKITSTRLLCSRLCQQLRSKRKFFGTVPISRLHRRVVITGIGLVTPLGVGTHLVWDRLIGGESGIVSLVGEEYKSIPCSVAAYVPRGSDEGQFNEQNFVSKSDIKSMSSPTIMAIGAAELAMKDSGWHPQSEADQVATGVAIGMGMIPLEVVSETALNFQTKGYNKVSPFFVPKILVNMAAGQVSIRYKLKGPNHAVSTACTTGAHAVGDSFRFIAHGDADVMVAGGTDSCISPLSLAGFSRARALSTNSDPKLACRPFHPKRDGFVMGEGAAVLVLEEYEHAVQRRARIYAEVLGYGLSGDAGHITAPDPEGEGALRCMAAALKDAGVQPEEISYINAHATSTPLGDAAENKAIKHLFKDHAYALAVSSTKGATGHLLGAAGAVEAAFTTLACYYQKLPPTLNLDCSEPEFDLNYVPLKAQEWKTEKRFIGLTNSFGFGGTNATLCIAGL
inactive: erlotinib -0.079 | [1] 0.024 | [2] 0.005 | [3] 0.055 | [4] -0.052 | [5] -0.001 | [6] 0.053 | [7] -0.034 | [8] -0.042 | [9] 0.019

OTULIN (UniProt Q96BN8)
inactive: erlotinib -0.023 | [1] 0.054 | [2] 0.091 | [3] -0.143 | [4] 0.066 | [5] 0.06 | [6] -0.027 | [7] 0.039 | [8] -0.042 | [9] -0.086

NOP56 (UniProt O00567)
active: [2] -0.676
inactive: erlotinib -0.093 | [1] -0.012 | [3] 0.087 | [4] -0.232 | [5] 0.045 | [6] -0.164 | [7] -0.109 | [8] -0.111 | [9] -0.15

MTMR14 (UniProt Q8NCE2)
inactive: erlotinib -0.019 | [1] 0.009 | [2] 0.047 | [3] 0.037 | [4] 0.002 | [5] 0.009 | [6] -0.038 | [7] -0.05 | [8] -0.05 | [9] 0.028

OGFOD1 (UniProt Q8N543)
inactive: erlotinib 0.043 | [1] -0.18 | [2] 0.02 | [3] 0.007 | [4] 0.015 | [5] 0.11 | [6] -0.01 | [7] 0.014 | [8] 0.007 | [9] 0.03

NUDCD2 (UniProt Q8WVJ2)
inactive: erlotinib 0.054 | [1] -0.003 | [2] 0.019 | [3] -0.071 | [4] 0.025 | [5] 0.018 | [6] -0.014 | [7] 0.012 | [8] -0.107 | [9] -0.08

NEMP1 (UniProt O14524)
Sequence of UniProt O14524 (O14524 whole entry, looked up): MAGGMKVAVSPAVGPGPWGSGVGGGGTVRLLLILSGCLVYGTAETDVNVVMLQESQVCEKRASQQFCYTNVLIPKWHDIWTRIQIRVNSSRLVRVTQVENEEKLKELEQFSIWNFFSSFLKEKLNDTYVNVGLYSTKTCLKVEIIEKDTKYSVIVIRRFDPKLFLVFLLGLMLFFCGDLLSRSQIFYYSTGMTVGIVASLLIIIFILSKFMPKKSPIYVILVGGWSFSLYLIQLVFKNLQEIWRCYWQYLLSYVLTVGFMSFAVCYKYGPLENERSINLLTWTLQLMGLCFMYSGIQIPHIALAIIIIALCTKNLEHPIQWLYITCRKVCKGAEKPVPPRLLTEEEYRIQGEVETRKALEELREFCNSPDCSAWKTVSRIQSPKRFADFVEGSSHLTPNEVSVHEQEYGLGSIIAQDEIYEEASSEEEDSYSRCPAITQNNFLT
inactive: erlotinib -0.003 | [1] -0.011 | [2] -0.027 | [3] 0.023 | [4] 0.049 | [5] 0.016 | [6] -0.056 | [7] -0.162 | [8] 0.068 | [9] 0.048

NMU (UniProt P48645)
Sequence of UniProt P48645 (P48645 whole entry, looked up): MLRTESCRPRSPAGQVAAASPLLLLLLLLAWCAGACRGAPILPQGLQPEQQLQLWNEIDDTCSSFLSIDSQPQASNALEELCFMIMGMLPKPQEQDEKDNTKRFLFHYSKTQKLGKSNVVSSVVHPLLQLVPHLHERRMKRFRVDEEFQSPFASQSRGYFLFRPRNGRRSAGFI
inactive: erlotinib -0.003 | [1] 0.072 | [2] -0.02 | [3] 0.063 | [4] -0.123 | [5] 0.094 | [6] -0.129 | [7] -0.018 | [8] 0.025 | [9] 0.133

MRPS5 (UniProt P82675)
inactive: erlotinib -0.077 | [1] 0.038 | [2] 0.009 | [3] 0.193 | [4] 0.007 | [5] -0.008 | [6] 0.027 | [7] 0.158 | [8] -0.035 | [9] -0.085

NSUN2 (UniProt Q08J23)
inactive: erlotinib -0.017 | [1] 0.137 | [2] -0.002 | [3] 0.038 | [4] -0.018 | [5] 0.006 | [6] -0.052 | [7] -0.112 | [8] -0.067 | [9] 0.064

MYH10 isoform 3 (UniProt P35580)
Sequence of UniProt P35580 (P35580 whole entry, looked up): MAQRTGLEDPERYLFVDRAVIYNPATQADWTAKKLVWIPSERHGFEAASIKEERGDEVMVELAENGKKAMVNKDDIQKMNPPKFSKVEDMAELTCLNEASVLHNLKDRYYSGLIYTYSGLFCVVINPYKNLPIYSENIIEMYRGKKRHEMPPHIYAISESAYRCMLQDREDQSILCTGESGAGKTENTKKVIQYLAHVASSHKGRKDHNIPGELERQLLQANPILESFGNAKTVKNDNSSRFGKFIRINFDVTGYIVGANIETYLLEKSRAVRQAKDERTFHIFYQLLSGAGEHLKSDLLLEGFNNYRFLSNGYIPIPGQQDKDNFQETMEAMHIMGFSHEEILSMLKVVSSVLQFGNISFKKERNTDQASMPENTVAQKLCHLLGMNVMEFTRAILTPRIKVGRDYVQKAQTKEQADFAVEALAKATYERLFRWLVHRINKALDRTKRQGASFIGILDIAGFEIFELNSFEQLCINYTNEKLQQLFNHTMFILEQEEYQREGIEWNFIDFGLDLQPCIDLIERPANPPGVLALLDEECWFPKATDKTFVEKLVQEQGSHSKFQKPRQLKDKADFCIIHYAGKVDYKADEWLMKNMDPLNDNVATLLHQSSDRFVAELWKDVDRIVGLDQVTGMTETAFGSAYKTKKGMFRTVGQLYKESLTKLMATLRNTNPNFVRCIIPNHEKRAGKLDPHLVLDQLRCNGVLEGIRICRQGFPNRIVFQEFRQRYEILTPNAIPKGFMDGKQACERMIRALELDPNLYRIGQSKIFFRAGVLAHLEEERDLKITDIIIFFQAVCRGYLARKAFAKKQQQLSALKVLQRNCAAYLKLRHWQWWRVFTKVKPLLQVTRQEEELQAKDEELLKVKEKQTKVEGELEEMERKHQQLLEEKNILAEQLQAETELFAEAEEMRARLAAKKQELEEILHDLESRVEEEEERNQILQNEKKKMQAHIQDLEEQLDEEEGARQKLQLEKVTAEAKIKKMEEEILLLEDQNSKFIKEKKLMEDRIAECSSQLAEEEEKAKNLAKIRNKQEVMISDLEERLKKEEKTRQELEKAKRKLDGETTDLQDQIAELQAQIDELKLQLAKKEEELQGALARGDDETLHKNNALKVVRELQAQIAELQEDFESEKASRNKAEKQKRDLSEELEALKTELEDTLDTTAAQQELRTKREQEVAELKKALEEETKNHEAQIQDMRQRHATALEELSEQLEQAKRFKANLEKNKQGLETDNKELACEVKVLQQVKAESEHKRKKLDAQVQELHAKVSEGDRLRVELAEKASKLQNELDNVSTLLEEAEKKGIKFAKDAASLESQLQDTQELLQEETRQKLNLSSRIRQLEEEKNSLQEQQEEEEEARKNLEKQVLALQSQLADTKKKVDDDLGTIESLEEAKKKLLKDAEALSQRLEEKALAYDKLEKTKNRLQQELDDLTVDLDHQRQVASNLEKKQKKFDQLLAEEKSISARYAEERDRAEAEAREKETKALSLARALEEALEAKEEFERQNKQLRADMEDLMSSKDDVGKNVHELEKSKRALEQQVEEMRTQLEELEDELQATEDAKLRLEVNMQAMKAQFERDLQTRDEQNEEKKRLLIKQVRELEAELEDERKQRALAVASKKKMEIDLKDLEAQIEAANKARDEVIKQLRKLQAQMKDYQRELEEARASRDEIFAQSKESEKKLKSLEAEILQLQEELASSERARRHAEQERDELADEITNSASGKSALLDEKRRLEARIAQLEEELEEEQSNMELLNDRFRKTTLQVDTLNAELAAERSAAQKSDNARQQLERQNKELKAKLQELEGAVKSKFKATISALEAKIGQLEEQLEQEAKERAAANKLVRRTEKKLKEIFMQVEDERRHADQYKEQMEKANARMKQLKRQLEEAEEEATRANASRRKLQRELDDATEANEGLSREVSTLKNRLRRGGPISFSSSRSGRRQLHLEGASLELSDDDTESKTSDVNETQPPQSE
inactive: erlotinib -0.002 | [1] 0.043 | [2] 0.089 | [3] -0.032 | [4] 0.006 | [5] 0.01 | [6] 0.034 | [7] 0.021 | [8] 0.015 | [9] -0.024

NME2P1 (UniProt O60361)
inactive: erlotinib 0.147 | [1] 0.012 | [2] 0.147 | [3] 0.03 | [4] 0.04 | [5] 0.137 | [6] -0.163 | [7] 0.026 | [8] 0.076 | [9] 0.078

OSBPL8 (UniProt Q9BZF1)
Sequence of UniProt Q9BZF1 (Q9BZF1 whole entry, looked up): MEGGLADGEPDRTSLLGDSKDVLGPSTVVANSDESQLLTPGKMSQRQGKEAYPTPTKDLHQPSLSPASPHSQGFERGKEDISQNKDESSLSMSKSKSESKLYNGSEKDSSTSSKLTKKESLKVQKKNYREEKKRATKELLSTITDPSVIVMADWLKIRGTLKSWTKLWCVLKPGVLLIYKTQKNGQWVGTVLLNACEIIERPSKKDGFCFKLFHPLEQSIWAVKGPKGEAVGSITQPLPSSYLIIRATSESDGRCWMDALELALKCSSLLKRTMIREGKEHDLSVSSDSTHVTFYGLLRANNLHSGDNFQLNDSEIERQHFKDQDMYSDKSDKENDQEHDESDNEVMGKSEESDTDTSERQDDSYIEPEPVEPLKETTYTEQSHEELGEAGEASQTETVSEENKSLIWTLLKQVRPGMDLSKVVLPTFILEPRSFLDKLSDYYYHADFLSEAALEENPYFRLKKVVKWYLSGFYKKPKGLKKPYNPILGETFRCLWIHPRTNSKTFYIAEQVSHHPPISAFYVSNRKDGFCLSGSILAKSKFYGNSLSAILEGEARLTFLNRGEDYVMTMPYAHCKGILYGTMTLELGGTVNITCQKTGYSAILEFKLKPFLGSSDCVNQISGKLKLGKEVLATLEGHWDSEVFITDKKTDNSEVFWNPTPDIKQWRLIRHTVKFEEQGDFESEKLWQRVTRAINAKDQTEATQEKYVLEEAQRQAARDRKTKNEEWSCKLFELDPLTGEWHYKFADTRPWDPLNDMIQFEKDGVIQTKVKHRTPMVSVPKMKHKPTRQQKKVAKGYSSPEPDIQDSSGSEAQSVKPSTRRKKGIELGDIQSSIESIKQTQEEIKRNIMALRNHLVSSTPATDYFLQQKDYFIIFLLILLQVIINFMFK
inactive: erlotinib 0.243 | [1] 0.156 | [2] -0.212 | [3] 0.021 | [4] 0.005 | [5] -0.028 | [6] 0.077 | [7] -0.005 | [8] -0.048 | [9] -0.085

MORC3 (UniProt Q14149)
inactive: erlotinib 0.022 | [1] 0.084 | [2] 0.171 | [3] 0.035 | [4] -0.024 | [5] 0.068 | [6] 0.012 | [7] 0.014 | [8] -0.026 | [9] -0.162

MNAT1 (UniProt P51948)
Sequence of UniProt P51948 (P51948 whole entry, looked up): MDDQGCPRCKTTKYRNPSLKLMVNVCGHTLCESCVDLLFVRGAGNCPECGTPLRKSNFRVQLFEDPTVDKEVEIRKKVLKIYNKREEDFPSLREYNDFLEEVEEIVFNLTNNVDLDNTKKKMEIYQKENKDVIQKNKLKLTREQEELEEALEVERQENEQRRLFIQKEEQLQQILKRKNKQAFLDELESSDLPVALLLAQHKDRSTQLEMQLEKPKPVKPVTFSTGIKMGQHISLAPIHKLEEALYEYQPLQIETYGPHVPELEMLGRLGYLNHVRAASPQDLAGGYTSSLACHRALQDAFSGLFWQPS
inactive: erlotinib 0.01 | [1] 0.04 | [2] -0.066 | [3] 0.012 | [4] -0.012 | [5] 0.008 | [6] 0.002 | [7] -0.002 | [8] -0.067 | [9] -0.01

NOP2 isoform 4 (UniProt P46087)
inactive: erlotinib -0.17 | [1] -0.261 | [2] -0.349 | [3] -0.064 | [4] -0.045 | [5] 0.272 | [6] -0.255 | [7] 0.078 | [8] 0.023 | [9] 0.006

MTFR1L (UniProt Q9H019)
inactive: erlotinib -0.002 | [1] -0.013 | [2] -0.202 | [3] 0.064 | [4] -0.001 | [5] -0.03 | [6] 0.077 | [7] 0.13 | [8] 0.036 | [9] -0.027

NDFIP1 (UniProt Q9BT67)
Sequence of UniProt Q9BT67 (Q9BT67 whole entry, looked up): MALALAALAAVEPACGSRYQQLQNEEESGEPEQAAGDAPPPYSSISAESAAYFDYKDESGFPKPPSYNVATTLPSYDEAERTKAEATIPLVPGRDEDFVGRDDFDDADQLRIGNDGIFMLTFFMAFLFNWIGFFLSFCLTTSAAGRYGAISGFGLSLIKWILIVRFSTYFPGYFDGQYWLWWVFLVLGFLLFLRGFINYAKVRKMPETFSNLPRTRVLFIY
inactive: erlotinib -0.066 | [1] 0.07 | [2] -0.046 | [3] 0.077 | [4] -0.244 | [5] 0.046 | [6] 0.005 | [7] 0.122 | [8] -0.234 | [9] -0.168

NDUFA12 (UniProt Q9UI09)
Sequence of UniProt Q9UI09 (Q9UI09 whole entry, looked up): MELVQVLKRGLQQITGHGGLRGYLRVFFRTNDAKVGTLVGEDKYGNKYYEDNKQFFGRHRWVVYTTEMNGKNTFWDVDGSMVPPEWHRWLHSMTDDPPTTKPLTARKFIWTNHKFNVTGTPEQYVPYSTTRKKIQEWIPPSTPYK
inactive: erlotinib -0.014 | [1] 0.011 | [2] 0.016 | [3] 0.147 | [4] 0.075 | [5] 0.001 | [6] 0.061 | [7] -0.007 | [8] 0.028 | [9] -0.031

MRPS9 (UniProt P82933)
inactive: erlotinib -0.057 | [1] -0.019 | [2] -0.087 | [3] 0.137 | [4] 0.019 | [5] 0.04 | [6] 0.023 | [7] 0.043 | [8] 0.002 | [9] -0.095

OTUD6B (UniProt Q8N6M0)
Sequence of UniProt Q8N6M0 (Q8N6M0 whole entry, looked up): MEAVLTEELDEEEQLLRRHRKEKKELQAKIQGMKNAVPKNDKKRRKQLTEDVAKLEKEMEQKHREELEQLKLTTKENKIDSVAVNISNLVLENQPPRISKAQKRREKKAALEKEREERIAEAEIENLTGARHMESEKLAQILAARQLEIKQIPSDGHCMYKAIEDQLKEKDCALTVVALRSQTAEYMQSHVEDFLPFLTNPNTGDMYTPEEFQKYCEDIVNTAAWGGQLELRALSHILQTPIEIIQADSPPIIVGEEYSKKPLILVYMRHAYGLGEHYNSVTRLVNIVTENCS
inactive: erlotinib 0.053 | [1] 0.117 | [2] -0.103 | [3] 0.019 | [4] 0.142 | [5] 0.032 | [6] -0.001 | [7] 0.051 | [8] -0.014 | [9] -0.055
